{"source": "PubChem BioAssay (Tox21)", "note": "Inconclusive results are not listed. Entries that show only a call come without a potency. Activity calls are given as the source filed them. Unless noted, calls follow the shape of the full dose curve.", "data": [{"target": "Thyrotropin receptor (Homo sapiens) (UniProt P16473)", "sequence (P16473 whole entry, looked up)": "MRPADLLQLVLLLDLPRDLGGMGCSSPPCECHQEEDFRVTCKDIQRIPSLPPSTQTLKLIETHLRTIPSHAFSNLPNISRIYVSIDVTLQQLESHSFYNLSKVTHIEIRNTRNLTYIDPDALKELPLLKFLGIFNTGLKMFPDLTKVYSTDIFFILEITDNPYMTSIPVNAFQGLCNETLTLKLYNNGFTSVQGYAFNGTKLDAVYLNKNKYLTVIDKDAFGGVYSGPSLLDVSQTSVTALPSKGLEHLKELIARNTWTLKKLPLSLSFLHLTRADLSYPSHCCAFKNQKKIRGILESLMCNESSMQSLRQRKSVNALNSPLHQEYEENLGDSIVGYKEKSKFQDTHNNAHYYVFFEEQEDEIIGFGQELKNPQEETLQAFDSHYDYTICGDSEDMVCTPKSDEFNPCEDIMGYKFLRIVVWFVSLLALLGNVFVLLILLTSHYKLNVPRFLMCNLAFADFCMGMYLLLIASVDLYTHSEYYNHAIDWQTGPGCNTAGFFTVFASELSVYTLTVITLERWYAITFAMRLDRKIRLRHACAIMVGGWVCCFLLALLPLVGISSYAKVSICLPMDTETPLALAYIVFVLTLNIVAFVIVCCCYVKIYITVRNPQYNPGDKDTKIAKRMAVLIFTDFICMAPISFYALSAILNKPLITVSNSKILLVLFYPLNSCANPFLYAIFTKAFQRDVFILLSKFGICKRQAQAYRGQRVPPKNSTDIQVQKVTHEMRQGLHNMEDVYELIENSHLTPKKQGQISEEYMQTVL", "experiment": "qHTS assay to identify small molecule antagonists of the thyroid stimulating hormone receptor (TSHR) signaling pathway (AID 1259385); also: nearly all actives have a fitted effect of over 20% in size", "details": "TSHR-HEK293 cAMP HTRF, TSH-stimulated antagonist mode; series mostly up to 92.4 µM", "procedure,_shortened": "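TSHR-HEK293 cells (800/well) plated 18 h, then compounds with Ro20-1724 and TSH at 1.5 ng/mL final, 30 min at room temperature. cAMP quantified by HTRF (cAMP-d2/anti-cAMP-cryptate, 1 h); 15 concentrations in triplicate.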", "values": [{"smiles": "O=C(O)CCCc1ccc(N(CCCl)CCCl)cc1", "outcome": "inactive"}, {"smiles": "NNc1ccccc1", "outcome": "inactive"}, {"smiles": "Nc1nc(N)nc(NC2CC2)n1", "outcome": "inactive"}, {"smiles": "Sc1ccccc1", "outcome": "inactive"}, {"smiles": "CC(C)c1cccc(C(C)C)c1O", "outcome": "inactive"}, {"smiles": "COC(C)(C)CCCC(C)C/C=C/C(C)=C/C(=O)OC(C)C", "note": "(stereo not drawn)", "outcome": "inactive"}, {"smiles": "C=CCN=C=S", "outcome": "inactive"}, {"smiles": "O=P1(NCCCl)OCCCN1CCCl", "note": "(stereo not drawn)", "outcome": "inactive"}, {"smiles": "CNC(=O)Oc1cccc2ccccc12", "outcome": "inactive"}, {"smiles": "Nc1cc(Cl)cc(Cl)c1", "outcome": "inactive"}, {"smiles": "Cc1cc(O)ccc1Cl", "outcome": "inactive"}, {"smiles": "CCOC(=O)CC(SP(=O)(OC)OC)C(=O)OCC", "note": "(stereo not drawn)", "outcome": "inactive"}, {"smiles": "CC(=O)/C=C/c1ccccc1", "outcome": "inactive"}, {"smiles": "Cc1ccc(N)cc1", "outcome": "inactive"}, {"smiles": "Cl[C@H]1OCCO[C@@H]1Cl", "outcome": "inactive"}, {"smiles": "CCSC(=O)N1CCCCCC1", "outcome": "inactive"}, {"smiles": "CN(C)NC(=O)CCC(=O)O", "outcome": "inactive"}, {"smiles": "CC[N+](=O)[O-]", "outcome": "inactive"}, {"smiles": "Oc1ccc(Cl)cc1", "outcome": "inactive"}, {"smiles": "CN1C(=O)CCS(=O)(=O)C1c1ccc(Cl)cc1", "note": "(stereo not drawn)", "outcome": "inactive"}, {"smiles": "COP(=S)(OC)SCN1C(=O)c2ccccc2C1=O", "outcome": "inactive"}, {"smiles": "OCc1ccco1", "outcome": "inactive"}, {"smiles": "CCOP(=S)(OCC)Oc1ccc([N+](=O)[O-])cc1", "outcome": "inactive"}, {"smiles": "C[C@]12CC[C@H](O)CC1=CC[C@@H]1[C@@H]2CC[C@]2(C)C(=O)CC[C@@H]12", "outcome": "inactive"}, {"smiles": "C=CC(=O)OCC(CC)CCCC", "note": "(stereo not drawn)", "outcome": "inactive"}, {"smiles": "CCOP(=S)(OCC)Oc1cc(C)nc(C(C)C)n1", "outcome": "inactive"}, {"smiles": "c1ccc2c(c1)CCCC2", "outcome": "inactive"}, {"smiles": "CC(=O)C1CCOC1=O", "note": "(stereo not drawn)", "outcome": "inactive"}, {"smiles": "CSc1nnc(C(C)(C)C)c(=O)n1N", "outcome": "inactive"}, {"smiles": "N#Cc1cccc(C#N)c1", "outcome": "inactive"}]}, {"system": "not listed separately", "experiment": "qHTS assay to identify small molecule agonists of the estrogen receptor alpha (ER-alpha) signaling pathway in the presence of an antagonist - cell viability counter screen (AID 1259386; active = well fitted cell-killing curve with a large enough effect in the repeat runs; also: nearly all actives have a fitted effect of over 30% in size)", "details": "VM7Luc4E2 viability, CellTiter-Fluor fluorescence, 22 h; series mostly up to 92.4 µM", "procedure,_shortened": "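VM7Luc4E2 cells (endogenous full-length ER-alpha, 4×ERE-luciferase) were held 5 days in phenol red-free medium with 10% charcoal-stripped FBS, plated, then given 10.0nM ICI-182,780 and compounds at 15 concentrations for 22hr at 37C; viability read by CellTiter-Fluor fluorescence.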", "values": [{"smiles": "O=C(O)CCCc1ccc(N(CCCl)CCCl)cc1", "Potency": "inactive"}, {"smiles": "NNc1ccccc1", "Potency": "inactive"}, {"smiles": "Nc1nc(N)nc(NC2CC2)n1", "Potency": "inactive"}, {"smiles": "Sc1ccccc1", "Potency": "inactive"}, {"smiles": "COC(C)(C)CCCC(C)C/C=C/C(C)=C/C(=O)OC(C)C", "note": "(stereo not drawn)", "Potency": "inactive"}, {"smiles": "C=CCN=C=S", "Potency": "inactive"}, {"smiles": "O=P1(NCCCl)OCCCN1CCCl", "note": "(stereo not drawn)", "Potency": "inactive"}, {"smiles": "Nc1cc(Cl)cc(Cl)c1", "Potency": "inactive"}, {"smiles": "CCOC(=O)CC(SP(=O)(OC)OC)C(=O)OCC", "note": "(stereo not drawn)", "Potency": "inactive"}, {"smiles": "CC(=O)/C=C/c1ccccc1", "Potency": "inactive"}, {"smiles": "Cc1ccc(N)cc1", "Potency": "inactive"}, {"smiles": "Cl[C@H]1OCCO[C@@H]1Cl", "Potency": "inactive"}, {"smiles": "CCSC(=O)N1CCCCCC1", "Potency": "inactive"}, {"smiles": "CN(C)NC(=O)CCC(=O)O", "Potency": "inactive"}, {"smiles": "CN1C(=O)CCS(=O)(=O)C1c1ccc(Cl)cc1", "note": "(stereo not drawn)", "Potency": "inactive"}, {"smiles": "COP(=S)(OC)SCN1C(=O)c2ccccc2C1=O", "Potency": "inactive"}, {"smiles": "OCc1ccco1", "Potency": "inactive"}, {"smiles": "CCOP(=S)(OCC)Oc1ccc([N+](=O)[O-])cc1", "Potency": "inactive"}, {"smiles": "C[C@]12CC[C@H](O)CC1=CC[C@@H]1[C@@H]2CC[C@]2(C)C(=O)CC[C@@H]12", "Potency": "inactive"}, {"smiles": "C=CC(=O)OCC(CC)CCCC", "note": "(stereo not drawn)", "Potency": "inactive"}, {"smiles": "c1ccc2c(c1)CCCC2", "Potency": "inactive"}, {"smiles": "CSc1nnc(C(C)(C)C)c(=O)n1N", "Potency": "inactive"}, {"smiles": "N#Cc1cccc(C#N)c1", "Potency": "inactive"}]}]}
